From PubChem BioAssay AID624405 (Broad Institute, 2012) come the findings set out here.

Screen size: about 1,900 compounds; about 250 (13%) were called active. Not shown: some 4% with an inconclusive outcome.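 How the source made its calls: active means fitted curve reaches 40% rescue activity at or below the top valid dose, in every test run; inconclusive means test runs disagree, some active and some inactive; inactive means every run misses the threshold or moves the wrong way.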 Only a sample is shown. A call without a number means that no potency is given here. Potency and affinity values are given separately.

The nature of the test: suppressors of statin myotoxicity in myotubes, dose response, cell-based, C2C12 myotubes, ATP luminescence, cherry pick (AID 624405).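 Further: myotubes are challenged with simvastatin at 10 µM to lower ATP.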 The note with it: C2C12 myotubes + simvastatin, 48 h, scaled: DMSO wells 0, geranylgeraniol wells 100; series mostly up to 19.5 µM.
Take `COc1ccc(C#Cc2cnc3c(c2)C(=O)N([C@H](C)CO)C[C@H](C)[C@@H](CN(C)C(=O)Nc2cccc(OC)c2)O3)cc1`: the result was inactive. For the compound `COc1cc(C(=O)OCCN2CCOCC2)ccc1O`, the outcome was inactive. With `C[C@@H]1CN([C@@H](C)CO)C(=O)c2cccc(NC(=O)C3CCCCC3)c2O[C@@H]1CN(C)S(=O)(=O)c1ccc(Cl)cc1`, the outcome was inactive. Take `C[C@H](CO)N1C[C@H](C)[C@H](CN(C)S(C)(=O)=O)OCCCC[C@H](C)Oc2ccc(NS(=O)(=O)c3ccc(F)cc3)cc2C1=O`: the outcome was inactive. On to `COc1ccc(-c2cnc3c(c2)C(=O)N([C@H](C)CO)C[C@H](C)[C@H](CN(C)S(=O)(=O)c2ccc(F)cc2)O3)cc1`, for which the result was inactive. In the case of `Cc1[nH]nc2c1C(c1ccsc1)C(C#N)=C(N)O2` (stereo unspecified), the result was inactive. Take `OC[C@H]1[C@H]2c3ccccc3NC[C@H]2N1Cc1ccccc1Cl`: the outcome was inactive. Regarding `CCC(CC)C(=O)Nc1cccc(/C(C)=N/NC(=O)c2ccccc2Cl)c1`, the result was inactive. For `COc1cc(OC)cc(C(=O)Nc2ccccc2C(=O)N2CCCC2)c1`, the outcome was inactive. In the case of `O=C(NCc1ccncc1)Nc1ccccc1Cl`, the outcome was inactive. With `C[C@@H]1CN([C@@H](C)CO)C(=O)Cc2cc(NS(=O)(=O)c3ccc(Cl)cc3)ccc2O[C@@H]1CN(C)Cc1ccc(C(F)(F)F)cc1`, the result was inactive. Turning to `C[C@@H]1CN([C@@H](C)CO)C(=O)c2cccc(NS(=O)(=O)c3ccccc3)c2O[C@@H]1CN(C)S(=O)(=O)c1cccs1`, the outcome was inactive.

As to `O=C(Cn1cnc2c(nnn2Cc2ccc(F)cc2)c1=O)NC1CCCC1`, the result was inactive.

Take `O=C1c2ccccc2NC(c2cccc(F)c2)N1Cc1ccco1` (stereo unspecified): the outcome was inactive. Regarding `C[C@H](CO)N1C[C@H](C)[C@@H](CN(C)S(=O)(=O)c2cccs2)OCCCC[C@H](C)Oc2ccc(NC(=O)Nc3ccc(F)cc3)cc2C1=O`, the result was inactive.

Regarding `CCc1ccc(C(O)(CC(C)C)C(CN2CCOCC2)c2ccccc2)cc1` (stereo unspecified), the outcome was inactive. As to `N#CC(c1ccc(Cl)cc1)c1ccc(Cl)nn1` (stereo unspecified), the result was inactive.

Take `Cc1cc(C)n(CC(=O)N2c3ccccc3Sc3ccccc32)n1`: the result was inactive. As for `O=C(COC(=O)Cc1ccccc1F)NCc1ccc(Cl)cc1`, the entry is “inactive”; as for `CCOC(=O)C(C)C1(O)c2ccccc2-c2ncccc21` (stereo unspecified), “inactive”. With `CN1C[C@H]2[C@@H](c3ccccc31)[C@@H](CO)N2Cc1ccccc1`, the outcome was inactive. For `CCOc1ccc(N(CC(=O)NCc2ccco2)S(=O)(=O)c2ccc(OC)c(OC)c2)cc1` the value was “inactive”; for `CC(=O)N1c2ccc(S(=O)(=O)NCCC(=O)NCCc3ccc(C)cc3)cc2CC1C` (stereo unspecified), “inactive”. In the case of `Nc1nnc(-c2ccccc2)c(-c2ccccc2)n1`, the result was inactive. Consider `O=S(=O)(NC1=NCCC1)c1ccc(F)cc1`, for which the result was inactive. As for `C[C@@H]1CCCCO[C@@H](CN(C)S(=O)(=O)c2cccs2)[C@@H](C)CN([C@@H](C)CO)C(=O)c2cc(NC(=O)Nc3ccc(F)cc3)ccc2O1`, the entry is “inactive”; as for `C[C@@H]1CCCCO[C@H](CN(C)C(=O)NC2CCCCC2)[C@H](C)CN([C@@H](C)CO)C(=O)c2cc(NS(=O)(=O)c3cccs3)ccc2O1`, “inactive”. For `Cc1cc(S(=O)(=O)Nc2nc(CN3CCOCC3)nc3sc4c(c23)CCCC4)ccc1F`, the result was inactive. Regarding `C[C@H]1CN([C@@H](C)CO)C(=O)Cc2cc(NC(=O)Cc3ccccc3)ccc2O[C@@H]1CN(C)Cc1ccc(Cl)c(Cl)c1`, the result was inactive. Turning to `C[C@H]1CN([C@@H](C)CO)C(=O)Cc2cc(NC(=O)CCCCCC(=O)Nc3ccccc3N)ccc2O[C@@H]1CN(C)Cc1ccc(Cl)c(Cl)c1`, the outcome was inactive. Consider `CC1CCCCN1S(=O)(=O)c1ccc(C(=O)Nc2sccc2C(N)=O)cc1` (stereo unspecified), for which the outcome was inactive. In the case of `O=C(CNC(=O)c1ccc(Br)cc1)N/N=C/c1cccnc1`, the result was inactive. As for `C[C@@H]1CCCCO[C@@H](CN(C)CC2CCCCC2)[C@@H](C)CN([C@H](C)CO)C(=O)c2cc(NC(=O)Nc3ccc4c(c3)OCO4)ccc2O1`, the outcome was inactive. Turning to `C[C@@H]1CN([C@@H](C)CO)C(=O)c2cc(NC(=O)Nc3ccc(C(F)(F)F)cc3)ccc2O[C@@H]1CN(C)Cc1ccc(C(=O)Nc2ccccc2N)cc1`, the outcome was inactive. `C[C@@H]1CN([C@H](C)CO)C(=O)c2cc(NC(=O)Nc3ccc(C(F)(F)F)cc3)ccc2O[C@H]1CN(C)Cc1ccc(C(=O)Nc2ccccc2N)cc1`: the outcome was inactive. Regarding `C[C@H](CO)N1C[C@H](C)[C@H](CN(C)Cc2ccc(C(=O)Nc3ccccc3N)cc2)Oc2ccc(NC(=O)Nc3ccc(C(F)(F)F)cc3)cc2C1=O`, the result was inactive.

As to `C[C@@H]1CN([C@H](C)CO)C(=O)c2cccc(NC(=O)C3CCOCC3)c2O[C@@H]1CN(C)Cc1ccc(C(=O)Nc2ccccc2N)cc1`, the outcome was inactive. Take `C[C@@H]1CN([C@@H](C)CO)C(=O)c2cccc(NC(=O)Nc3ccccc3)c2O[C@H]1CN(C)Cc1ccc(C(=O)Nc2ccccc2N)cc1`: the outcome was inactive.

Consider `C[C@@H]1CN([C@@H](C)CO)C(=O)c2cccc(NC(=O)c3nc4ccccc4s3)c2O[C@H]1CN(C)Cc1ccc(C(=O)Nc2ccccc2N)cc1`, for which the result was inactive. As for `C[C@H]1CN([C@@H](C)CO)C(=O)c2cc(NC(=O)Nc3ccc(C(F)(F)F)cc3)ccc2O[C@H]1CN(C)Cc1ccc(C(=O)Nc2ccccc2N)cc1`, the outcome was inactive. In the case of `C[C@@H]1CN([C@H](C)CO)C(=O)c2cccc(NC(=O)c3nc4ccccc4s3)c2O[C@@H]1CN(C)C(=O)Nc1cccc2ccccc12`, the outcome was inactive. `O=C(O)CCC(C(=O)O)n1c(O)c(C2=c3ccccc3=NC2=O)sc1=S` (stereo unspecified): the outcome was inactive. For `COc1ccc(C(=O)N2C[C@H]3[C@@H](c4ccccc42)[C@H](CO)N3Cc2ccccc2)cc1` the value was “inactive”; for `C[C@H]1CN([C@@H](C)CO)C(=O)c2cccc(NC(=O)Nc3ccc(C(F)(F)F)cc3)c2O[C@@H]1CN(C)S(=O)(=O)c1ccc(Cl)cc1`, “inactive”. For the compound `C[C@H]1CCCCO[C@H](CN(C)C(=O)Nc2cccc3ccccc23)[C@@H](C)CN([C@@H](C)CO)C(=O)c2cc(NC(=O)Nc3ccc4c(c3)OCO4)ccc2O1`, the outcome was inactive.

Turning to `COc1ccc(S(=O)(=O)N2CCN(c3ccc4nnc(-c5ccccc5)n4n3)CC2)cc1`, the result was inactive. For `COc1ccc(-c2nc(CC(=O)O)cs2)cc1` the value was “inactive”; for `COc1ccc(-c2noc(CCCOc3ccc(Cl)cc3Cl)n2)cc1`, “inactive”. Take `COc1ccc2sc(-c3ccccc3OC)c(-c3ccc(O)cc3)c2c1`: the outcome was inactive. `C[C@@H]1CCCCO[C@@H](CN(C)S(=O)(=O)c2ccc(F)cc2)[C@@H](C)CN([C@H](C)CO)C(=O)c2cc(NC(=O)Nc3cccc4ccccc34)ccc2O1`: the result was inactive.

In the case of `C[C@@H]1CCCCO[C@H](CN(C)S(=O)(=O)c2cccs2)[C@H](C)CN([C@H](C)CO)C(=O)c2cc(NC(=O)Nc3ccc(F)cc3)ccc2O1`, the outcome was inactive.

`C[C@H]1CN([C@@H](C)CO)C(=O)c2cccc(NC(=O)Nc3ccc4c(c3)OCO4)c2O[C@@H]1CN(C)CC1CCCCC1`: the result was inactive. As to `C[C@H]1CN([C@@H](C)CO)C(=O)c2cccc(NC(=O)Nc3ccc(F)cc3)c2O[C@@H]1CN(C)CC1CCCCC1`, the outcome was inactive. As to `CC(=O)c1cc(C#N)c(Oc2ccc(Cl)cc2Cl)nc1C`, the result was inactive.

Turning to `CC(=O)C1=C(O)C(=O)N(c2ccc(S(N)(=O)=O)cc2)C1c1ccccc1F` (stereo unspecified), the outcome was inactive.

On to `C[C@@H]1CN([C@H](C)CO)C(=O)c2cc(C3=CCCCC3)cnc2O[C@@H]1CN(C)C(=O)Nc1ccc(F)cc1`, for which the outcome was inactive. For `Cc1noc(C)c1NC(=O)Nc1ccc2c(c1)C(=O)N([C@@H](C)CO)C[C@@H](C)[C@@H](CN(C)C(=O)Nc1cccc3ccccc13)O2`, the outcome was inactive. For `CC(O)CNc1nc2ccccc2n1-c1ncnc2sc3c(c12)CCC3` (stereo unspecified) the value was “inactive”. As for `Oc1[nH]c2ccccc2c1C=NCC1CCCO1` (stereo unspecified), the entry is “inactive”. `CCOC(=O)C1=NN(C(=O)Cc2ccccc2)C(O)(c2ccc(Cl)cc2)C1` (stereo unspecified): the outcome was inactive. Turning to `C[C@@H]1CN([C@H](C)CO)C(=O)Cc2cc(NC(=O)Nc3cccc4ccccc34)ccc2O[C@@H]1CN(C)Cc1ccc(C(=O)Nc2ccccc2N)cc1`, the outcome was inactive. For the compound `C[C@H]1CN([C@@H](C)CO)C(=O)Cc2cc(NC(=O)Nc3cccc4ccccc34)ccc2O[C@@H]1CN(C)Cc1ccc(C(=O)Nc2ccccc2N)cc1`, the result was inactive.

Take `C[C@@H]1CN([C@@H](C)CO)C(=O)Cc2cc(NC(=O)Nc3cccc4ccccc34)ccc2O[C@@H]1CN(C)Cc1ccc(C(=O)Nc2ccccc2N)cc1`: the outcome was inactive. Take `C[C@@H]1CN([C@H](C)CO)C(=O)Cc2cc(NC(=O)Nc3cccc4ccccc34)ccc2O[C@H]1CN(C)Cc1ccc(C(=O)Nc2ccccc2N)cc1`: the outcome was inactive. With `CCN(CC)C(=O)c1scc2c1OCCO2`, the result was inactive. `CC1CC(c2ccccc2)n2nc(N3C(=O)c4ccccc4C3=O)nc2N1` (stereo unspecified): the outcome was inactive. Consider `c1ccc(CSc2nnc(-c3ccccn3)n2-c2ccccc2)cc1`, for which the result was inactive.

For `Cc1nnc(SCC(=O)NCc2ccccc2)n1-c1ccccc1`, the result was inactive.

As to `COc1ccc(CN(C)C[C@@H]2Oc3ccc(NC(=O)Cc4ccccc4)cc3CC(=O)N([C@H](C)CO)C[C@H]2C)cc1`, the outcome was inactive. `CC(=O)Nc1cccc(Nc2nc(-c3ccccc3F)nc3ccccc23)c1`: the outcome was inactive. Regarding `CCCC(=O)NC(=S)Nc1cccc(C(C)=O)c1`, the result was inactive. For `CCN(C(=O)COC(=O)c1cnc(C)cn1)C1CCCCC1`, the result was inactive. For `Cc1cc(C)c2c(c1)/C(=N/NS(=O)(=O)c1ccccc1)CCC2`, the outcome was inactive. Take `Cc1ccccc1N(CC(=O)NC1CCCC1)C(=O)CS(=O)CC(=O)Nc1ccc2c(c1)OCO2` (stereo unspecified): the outcome was inactive. As to `CC(C)C(=O)Nc1cc(S(=O)(=O)N2CCOCC2)ccc1N1CCCCC1`, the outcome was inactive. Turning to `CC1CCN(S(=O)(=O)c2ccc3ccccc3c2)CC1`, the outcome was inactive. Consider `OCCNCc1cccc(-c2ccccc2)c1O`, for which the result was inactive. For `O=C(c1ccco1)N1CCN(C(=O)c2cc3sccc3n2Cc2ccccc2)CC1`, the result was inactive.

Regarding `O=C(CN(c1ccc(F)cc1)S(=O)(=O)c1ccccc1)NCc1ccco1`, the outcome was inactive. On to `O=C(NCc1ccco1)C1CCN(C(=O)c2cc3sccc3n2Cc2ccc(F)cc2)CC1`, for which the outcome was inactive. For the compound `CC(C)Oc1ccc(C(=O)NCc2ccco2)cc1`, the result was inactive.
